# Assay outcomes (PubChem)
# In the library only some 3.4% were active in any assay of this set; here they are far more common.
# NTR1 ag: NTR1 (human) agonism; P30989; NTR1-U2OS beta-arrestin-GFP spot imaging, agonist mode; activation, % at 20 µM; 330,000 tested, 0.17% active;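 active = activation at or above 40% of the spot to cytoplasm intensity ratio, with at least 20 cells analyzed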;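 note: 0% = DMSO without peptide and 100% = 100 nM NTR1 peptide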
# Target sequence (P30989 whole entry, looked up): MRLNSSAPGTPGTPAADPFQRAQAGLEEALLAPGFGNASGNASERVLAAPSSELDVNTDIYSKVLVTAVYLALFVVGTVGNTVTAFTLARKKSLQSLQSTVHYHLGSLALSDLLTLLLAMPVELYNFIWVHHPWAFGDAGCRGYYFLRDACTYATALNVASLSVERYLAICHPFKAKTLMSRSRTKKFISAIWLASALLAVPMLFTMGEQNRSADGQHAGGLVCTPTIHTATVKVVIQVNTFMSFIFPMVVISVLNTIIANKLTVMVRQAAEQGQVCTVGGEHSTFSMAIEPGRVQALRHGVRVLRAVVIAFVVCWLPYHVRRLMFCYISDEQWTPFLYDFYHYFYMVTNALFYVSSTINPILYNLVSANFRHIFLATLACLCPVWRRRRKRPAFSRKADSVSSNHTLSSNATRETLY
# MEKK3 PB1 HTS: raises or lowers MEK5 binding to the human MEKK3 PB1 domain; Q99759; bead-based flow cytometry, Alexa488-MEK5 binding to MEKK3; actives lie on both sides; 0 = blocked by unlabeled MEK5, 100 = vehicle; binding response (% of control), % at 10 µM; 290,000 tested, 1.4% active; AID 1529;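 active = binding response more than 3 SD above or below the average of its plate-row segment, actives on both sides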;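 note: Alexa488 bead fluorescence after subtracting the streptavidin-only scavenger bead signal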
# MEKK2 WT-MEK5: raises or lowers MEK5 binding to wildtype human MEKK2 PB1 domain; Q9Y2U5; bead flow cytometry, Alexa488-MEK5 binding to MEKK2 WT; actives lie on both sides; binding response (% of control), % at 10 µM; 290,000 tested, 1.1% active; in the data active = binding response below about 67% or above about 130%
# ANO1 block: mouse TMEM16A channel inhibition, primary screen; AID 588511; Q8BHY3; HEK293 TMEM16A/YFP iodide influx fluorescence, ionomycin; 310,000 tested, 1.2% active; normalized B-score (activity score, 25-100; higher = stronger inhibition) at 10 µM;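 active = ratio plate-corrected score three or more library SD toward inhibition, starting fluorescence score within five deviations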;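 note: score derived from kinetic fluorescence span divided by baseline fluorescence per well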
# MEKK2mut PB1 HTS: signal of MEK5 binding to mutant human MEKK2 PB1 domain; 290,000 tested, 0.35% active; bead flow cytometry, Alexa488-MEK5 binding to MEKK2 mutant; percent response, % at 10 µM; AID 1530; in the data active = percent response above about 24%, passing the limit was not always enough
# TMEM16A act: activates or potentiates the mouse TMEM16A chloride channel | 340,000 tested, 0.3% active | B-score at 10 µM | HEK293 TMEM16A/YFP-H148Q/I152L, iodide quench fluorescence; active compounds read low | Q8BHY3;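 active = fluorescence-ratio B-score plate-corrected deviation score at least 3 library SD below zero, with starting fluorescence score within 5 deviations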;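 note: channel opened by trigger with iodide after compound preincubation; score built on the fluorescence ratio of max minus min over baseline; more negative score means more quench and so TMEM16A activation or potentiation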
# MEKK2wt confirm: raises or lowers MEK5 binding to wildtype human MEKK2, retest. shares compounds with MEKK3 PB1 HTS. bead flow cytometry, Alexa488-MEK5 binding to MEKK2 WT; actives lie on both sides. binding response (% of control), % at 10 µM. 5,900 tested, 2.4% active. AID 1892; in the data active = binding response below about 16% or above about 210%; inactive = in between
# MEKK2mut confirm: signal of MEK5 binding to mutant human MEKK2, retest. shares compounds with MEKK3 PB1 HTS. bead flow cytometry, Alexa488-MEK5 binding to MEKK2 mutant. percent response, % at 10 µM. 5,900 tested, 2% active; in the data active = percent response mostly above about 71%, no sharp cut-off; inactive = mostly below about 38%;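 note: higher means compound restores mutant binding toward wildtype level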
# MEKK3 confirm: confirmation of inhibitors of MEK5 binding to human MEKK3 | shares compounds with MEKK3 PB1 HTS | bead flow cytometry, Alexa488-MEK5 binding to MEKK3; active compounds read low | binding response (% of control), % at 10 µM | 5,900 tested, 1.8% active | AID 1894;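 active = binding response below 72% of control, or above a set upper limit, though filed actives all read lower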;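 note: 100% = DMSO only wells and 0% = binding blocked by excess unlabeled MEK5; lower values mean stronger disruption of MEK5 binding to MEKK3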
# * = called active by the depositor; i = inactive; x = not tested or not shown; [ ] = another dose, or the depositor's remark.
SMILES,NTR1 ag,MEKK3 PB1 HTS,MEKK2 WT-MEK5,ANO1 block,MEKK2mut PB1 HTS,TMEM16A act,MEKK2wt confirm,MEKK2mut confirm,MEKK3 confirm
CCOCCCNC(=S)Nc1cc(C)cc(C)c1,-1,141*,116,i,1,i,104,-2,106
COC(=O)Cc1cc(=O)n(-c2nc3ccccc3[nH]2)[nH]1,1,73*[inhibitor],80,i,-4,i,98,0,101
C#CCOCCOCCOCCNc1nc(N2CCN(C(=O)[C@H]([C@@H](C)CC)n3cc([C@@H](N)Cc4ccc(O)cc4)nn3)CC2)nc(N2CCN(C(=O)[C@H]([C@@H](C)CC)n3cc([C@@H](N)CC(C)C)nn3)CC2)n1,-2,94,139*,i,20,i,134,19,101
COC(=O)c1nnn(-c2ccsc2C(=O)OC)c1C(=O)OC,-1,145*,123,i,5,i,101,-5,100
CC(C)CCN1CCN(Cc2nc3c(s2)CCCC3)CC1CCO (centres undefined),-1,102,103,i,4,i,x,x,x
Cc1[nH]c(C)c(S(=O)(=O)N2CCN(c3cccc(Cl)c3)CC2)c1C(=O)N1CCCCC1,2,99,105,i,1,i,x,x,x
Cc1cccc(OC(C)C(=O)N2CCCN(C)CC2)c1C (centres undefined),0,103,106,i,0,i,x,x,x
CNC(=S)NNC(=O)c1sc(-c2cc(C)on2)nc1C,1,99,105,i,-6,i,x,x,x
CC(=O)NS(=O)(=O)c1ccc(NC(=S)NC(=O)COc2ccccc2C)cc1,-1,139*,106,i,0,i,92,-6,98
COc1ccc(NC2CC(=O)N(c3ccc(C(=O)O)cc3)C2=O)cc1 (centres undefined),-2,130*,108,i,0,i,97,5,102
CCOC(=O)CC(=O)CSc1nccc(-c2cccnc2)n1,0,43*[inhibitor],54,i,-23,i,95,-8,97
O=c1ccc(Cl)cn1Cc1ccccc1F,-1,127*,91,i,7,i,95,-2,95
N=C1S/C(=C\c2ccccc2F)C(=O)N1c1ccc(F)cc1,1,114,107,i,0,i,x,x,x
O=C(CN1CCCc2ccccc21)NCCc1ccc(F)cc1,2,45*[inhibitor],52,i,-20,i,96,-2,102
Cc1ccc(-c2c[n+](CC(=O)N3c4ccccc4Sc4ccccc43)c3n2CCC3)cc1,0,105,152*,i,29,i,129,27,103
O=C(/C=C/c1cccnc1)/C=C/c1cccnc1,x,86,91,x,-10,i,x,x,x
N#CNC(N)=Nc1cccc(Cl)c1,0,122*,126,i,8,i,101,-2,100
O=C(CN(Cc1ccccc1)C(=O)CCC(=O)Nc1nccs1)NCC1CCCO1 (centres undefined),-1,100,98,i,-2,i,x,x,x
Cc1noc(C)c1S(=O)(=O)Nc1ccc(C(=O)NC2CCCCC2)cc1,0,20*[inhibitor],33*[inhibitor],i,-32,i,101,6,103
CCN(CC(=O)Nc1ccc(NC(C)=O)cc1)C(=O)C(c1ccccc1)c1ccccc1,-1,131*,105,i,0,i,88,3,96
CCn1cc(C(=O)NCc2ccc3c(c2)OCO3)c(=O)c2cc(F)c(N3CCN(C(=O)c4ccco4)CC3)cc21,9,115,113,i,8,i,x,x,x
CCc1nc2c(oc3ccccc32)c(=O)[nH]1,0,90,92,i,-5,i,x,x,x
COc1ccccc1CNC(=O)CN(C)CC(=O)Nc1ccc(F)c(F)c1F,2,x,x,x,x,i,x,x,x
COc1ccc(Cl)cc1NC(=S)NCCCN1CCCC1=O,1,46*[inhibitor],63,i,-14,i,99,2,98
Cc1ccc2c(COC(=O)c3n[nH]c4ccccc34)cc(=O)oc2c1,13,103,102,i,4,i,x,x,x
SMILES,NTR1 ag,MEKK3 PB1 HTS,MEKK2 WT-MEK5,ANO1 block,MEKK2mut PB1 HTS,TMEM16A act,MEKK2wt confirm,MEKK2mut confirm,MEKK3 confirm
COc1cccc2cc(C(=O)N3CCc4ccccc43)c(=O)oc12,1,102,98,i,1,i,x,x,x
COc1ccc(NC(=O)c2ccccc2F)cc1Cl,-1,85,94,i,-14,i,x,x,x
Fc1ccc(N2CCN(c3nc(-c4ccco4)cc(C(F)(F)F)n3)CC2)cc1,8,97,109,i,-2,i,x,x,x
COc1ccc(CCNCC2C(Oc3ccc(Cl)cc3)C(=O)N2c2ccccc2C)cc1OC (centres undefined),11,106,155*,i,32,i,126,12,102
O=C(COc1ccc(Cl)cc1)Nc1ccc2c(c1)CCC2,0,75*[inhibitor],100,i,-1,i,98,-4,96
Cc1cc2[nH]ncc2cc1NC(N)=S,0,103,100,i,0,i,x,x,x
COc1ccc(OC)c(NC(=O)Cn2c(=O)n(CC3CCCO3)c(=O)c3cc(OC)c(OC)cc32)c1 (centres undefined),1,99,97,i,2,i,x,x,x
O=C(/C=C/c1ccc(Cl)c([N+](=O)[O-])c1)Nc1cccc(NC(=O)c2ccco2)c1,16,143*,112,i,0,i,107,1,103
COc1ccc(/C(C)=N/NC2=NCCN2)cc1Cl,1,102,116,i,7,i,x,x,x
CCOC(=O)N1CCN(S(=O)(=O)c2cc(OCC(=O)NC3CCCCC3)c(C)cc2Cl)CC1,3,102,99,i,2,i,x,x,x
Cc1ccnc(NC(=O)CCC(=O)N(Cc2ccco2)C(C(=O)NC(C)C)c2ccc(F)cc2)c1 (centres undefined),0,100,99,i,-3,i,x,x,x
CC(N)=Nc1ccc([N+](=O)[O-])cc1,-1,93,95,i,-2,i,x,x,x
